# Screens: PubChem BioAssay, The Scripps Research Institute Molecular Screening Center
# A selection: hits, their analogues and other compounds. The true share with any hit is near 1.1%.
# HTR5A ag ctr – activates human HTR5A in OPRM1-OPRD1 agonist counter-screen. HTR5A agonist assay, luminescence, cell-based. activation, % at 9.3 µM. 340,000 tested, 0.61% active. AID 504692; in the data active means activation mostly above about 9.5%, no sharp cut-off; inactive means mostly below about 7.6%;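 further: 0% = cells with vehicle only and 100% = reference agonist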
# OPRM1-OPRD1 inv – inverse agonist of human OPRM1-OPRD1 heterodimerization. inhibition, % at 9.3 µM. P35372+P41143. cell-based MOR-DOR heterodimer luminescence, inverse agonism. 340,000 tested, 0.21% active; in the data active means inhibition above about 22%, passing the limit was not always enough;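 further: 0% = cells with DMSO and 100% = wells without cells with DMSO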
# MOR-DOR ag – OPRM1-OPRD1 heterodimerization agonism; cells, luminescence; activation, % at 9.3 µM; 340,000 tested, 0.3% active; in the data active means activation above about 18%;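 further: 0% = vehicle-treated cells and 100% = reference agonist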
# HTR5A inv ctr – counter-screen for OPRM1-OPRD1 inverse agonists: human HTR5A inverse agonism | P47898 | inhibition, % at 9.3 µM | 340,000 tested, 0.083% active | AID 504634 | HTR5A cell line, luminescence; in the data active means inhibition mostly above about 23%, no sharp cut-off; inactive means mostly below about 18%;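 further: 0% = cells with DMSO and 100% = no-cell wells with DMSO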
# * marks the source's active call; other numbers are inactive results.
SMILES,HTR5A ag ctr,OPRM1-OPRD1 inv,MOR-DOR ag,HTR5A inv ctr
O=C(/C=C/c1cccs1)Nc1ccncc1,-6,7,-1,15
NS(=O)(=O)c1ccc(NC2=CC(=O)C(=O)c3ccccc32)cc1,9.6*,-39,8,-36
CCOC(=O)c1ccc2c(c1)N(Cc1ccccc1C)C(=O)c1ccccc1S2=O (stereo not given),9.5*,7,-1,-32
O=C(CCN1C(=O)/C(=C/c2ccccc2)SC1=S)NCCCN1CCOCC1,8,-14,2,-23
CCCc1nc(SCC(=O)NNC(=O)c2ccc(OC)cc2)c2ccccc2n1,-1,13,-3,2
CCOCCCNC(=O)c1ccc(N2CC3CC(C2)c2cccc(=O)n2C3)c(NC(=O)Nc2cccc(OC)c2)c1 (stereo not given),0,6,-1,7
Cc1cc(C)cc(NC(=O)C(=O)NCCc2c[nH]c3ccccc23)c1,14*,-28,5,-37
Cc1ccc(S(=O)(=O)Nc2cccc(S(=O)(=O)N3CCCC3)c2)cc1C,0,3,0,24
COc1ccc(CN(C(=O)c2ccco2)C2CCS(=O)(=O)C2)cc1 (stereo not given),-7,12,-2,17
N/C(=N\OC(=O)c1ccc(Cl)cc1)c1ccccn1,4,-7,1,-10
C#CC(=O)N(c1cccc(OC)c1)C(C(=O)NC1CCCC1)c1cccs1 (stereo not given),28*,-159,28*,-35
CCN(CC)CC(=O)Nc1sc2c(c1C(=O)c1ccccc1OC)CCC2,11*,-16,4,-29
O=C(Nc1ccc(N2CCN(C(=O)c3ccco3)CC2)cc1)c1ccc([N+](=O)[O-])cc1Cl,10*,-2,1,0
CCOC(=O)Cc1csc(NC(=O)CSc2nc(=O)[nH]c3c2CCCC3)n1,3,-8,1,-10
Cc1nc(N2CCCCC2)c2c(C)c(C(=O)Nc3cccc(C(F)(F)F)c3)sc2n1,14*,-68,10,0
CCCOC(=O)c1ccc(NC(=O)/C=C/c2cccs2)cc1,11*,-26,5,13
COCc1ccc(CN2CCCC(C(=O)Nc3ccccc3-c3ccc(OC)cc3)C2)o1 (stereo not given),-2,6,-1,24
Cn1nc(C(=O)NCc2ccccc2)c2c1-c1ccccc1S(=O)(=O)C2,3,18,-3,-6
Cc1cccc(OCC(=O)NCC(=O)N/N=C/c2ccccc2)c1,10*,-8,1,-27
CC(C)(C)c1cc(NC(=O)Nc2ccccc2)no1,11*,-29,6,-44
COc1cccc(-c2nc(CS(=O)(=O)CC(=O)Nc3cc(F)ccc3F)c(C)o2)c1,11*,-2,0,-14
N/C(=N\OC(=O)c1ccc2ccccc2c1)c1ccccc1Cl,29*,-89,22*,-75
C=CCNC(=O)C(=O)Nc1ccc2c(c1)N(S(=O)(=O)c1cccs1)CCC2,2,19,-3,-6
Cc1cnc(C(=O)N(CC(C)C)c2c(N)n(CC(C)C)c(=O)[nH]c2=O)cn1,2,2,0,-5
COc1ccc(-c2csc(NC(C)=O)n2)cc1OC,-2,10,-2,-19
SMILES,HTR5A ag ctr,OPRM1-OPRD1 inv,MOR-DOR ag,HTR5A inv ctr
Cc1ccc2nc(N(CCN(C)C)C(=O)c3ccc4c(c3)OCCO4)sc2c1,14*,13,-2,-40
CC1(C)CC(N=c2cc(-c3ccccc3)oc3ccc(Cl)cc23)CC(C)(C)N1,14*,-58,11,-41
O=C(CCN1C(=O)/C(=C/c2ccccc2F)SC1=S)NCCCN1CCOCC1,13*,1,0,-5
CCN(CC)c1ccc(C(=C2C=CC(=[N+](CC)CC)C=C2)c2ccccc2)cc1,-2,-229,52*,8
Cc1cc(C(=O)N2CCN(c3ccccc3Cl)CC2)c(C)o1,0,0,0,0
O=C1C(Cl)=C(N2CCC(C(=O)O)CC2)C(=O)c2ccccc21,-1,-22,4,0
Cc1cccc(OCC(=O)NCC(=O)N/N=C/c2ccc(O)cc2O)c1,-4,7,-1,9
ClC(Cl)(Cl)c1nc2ccccc2n2nncc12,-5,-43,8,12
NNc1nc(-c2ccccc2)cc(-c2ccccc2O)n1,-10,20,-4,28
Cc1cnc(NC(=O)C2CC=CCC2)s1 (stereo not given),-6,8,-1,15
COc1ccc(NC(=O)c2[nH]c(C)c(C(C)=O)c2C)cc1S(=O)(=O)Nc1ccc(Br)cc1,13*,9,-2,-2
CCOc1ccc(CCNC(=O)c2ccc(F)c(S(=O)(=O)N3CCOCC3)c2)cc1OCC,11*,6,-1,9
CC(=O)c1cccc(S(=O)(=O)NC2CCSc3ccccc32)c1 (stereo not given),0,-32,4,0
COc1ccc(CCN(C)C(=O)c2c(C)nn(-c3ccccc3)c2C)cc1OC,0,9,-2,-2
Cc1cccc(CC2S/C(=N/N=C/c3ccco3)N(c3ccccc3)C2=O)c1 (stereo not given),14*,-29,5,7
CC(C)C(NS(=O)(=O)c1cccc(C(F)(F)F)c1)C(=O)NCc1cccs1 (stereo not given),-3,8,-2,8
CCCNC(=O)CS(=O)(=O)Cc1nc(-c2cccc(OC)c2)oc1C,13*,-1,0,-3
COc1ccc(NC(=O)c2[nH]c(C)c(C(C)=O)c2C)cc1,12*,-9,2,2
O=C(Nc1cccc(C(F)(F)F)c1)Nc1ccc2[nH]c(=O)[nH]c2c1,13*,-13,3,-48
COc1ccc(NC(=O)c2[nH]c(C)c(C(C)=O)c2C)cc1Cl,0,2,0,-6
COc1ccc(OC)c(S(=O)(=O)N(C)CC(=O)N2CCOCC2)c1,11*,13,-4,22
CC(C)c1ccc(C2C3=C(COC3=O)Nc3cc4c(cc32)OCO4)cc1 (stereo not given),17*,-51,11,-45
CC1(C)Cc2c(c(N3CCOCC3)nc3snc(NC(=O)c4ccccc4)c23)CO1,12*,-9,1,-34
CCOCCCNC(=O)CS(=O)(=O)Cc1nc(-c2cccc(OC)c2)oc1C,-8,-3,1,20
Cc1ccc(C)c(NC(=O)C(=O)NCCc2c[nH]c3ccccc23)c1,-1,1,0,-20
CCOc1ccc(CCNC(=O)c2ccc(C)c(S(=O)(=O)N3CCOCC3)c2)cc1OCC,-1,13,-3,-16
CC(C)Cc1nnc(NC(=O)CCC(=O)NCc2ccccc2Cl)s1,6,18,-4,8
O=C(CCC(=O)N1CCOCC1)NCCc1ccccc1,4,21,-6,-7
COc1ccc(CC(=O)Nc2cccc(-c3nnc(-c4ccc(C)cc4)o3)c2)cc1OC,17*,-113,20*,-38
Nc1nc(N)c2c(ccc3nccc32)[nH]1,12*,3,-1,-42
